Reference: publication PMC5836133, “The intracellular immune receptor Rx1 regulates the DNA-binding activity of a Golden2-like transcription factor”
Over roughly 16,000 sequences, “e-score” has its median near -0.044; the highest 2% begin near 0.38. The list comes from a sample in which the highest values are over-represented; it also holds similar and randomly drawn sequences.

Target: T1, GST-NbGlk1(82-244) (Nicotiana benthamiana)
T1 chain: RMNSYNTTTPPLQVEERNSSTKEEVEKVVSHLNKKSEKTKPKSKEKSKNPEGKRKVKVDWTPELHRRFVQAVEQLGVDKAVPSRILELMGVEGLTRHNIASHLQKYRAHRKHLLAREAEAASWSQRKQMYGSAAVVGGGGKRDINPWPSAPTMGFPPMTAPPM
Assay: protein-binding microarray; NbGlk1 is a Golden2-like transcription factor of Nicotiana benthamiana; high values mean tight binding
Settings: protein: recombinant; tags: GST (pTH6838); dsDNA, one strand shown

Sequence	binding signal [E-score]
AATCAGCA	0.322 ± 0.0337
ACAATCAA	0.223 ± 0.00556
CAGATCCC	0.266 ± 0.0242
ATAGATCC	0.21 ± 0.00109
ACCAGATC	0.2 ± 0.124
AAAATCCA	0.454 ± 0.016
ATCGGATA	0.33 ± 0.0178
AATTCTGC	0.204 ± 0.0116
ATCCGCAA	0.325 ± 0.0306
AAAATCCC	0.41 ± 0.0189
AATAGATC	0.247 ± 0.0558
AGAATTCG	0.221 ± 0.0588
AGGCAATC	0.417 ± 0.0072
AGAATTTC	0.267 ± 0.0165
ATATTACA	0.281 ± 0.0562
ATCTAGAC	0.287 ± 0.00928
AGATTTAG	0.276 ± 0.0684
AATCTTCT	0.41 ± 0.0267
CAAATCGC	0.32 ± 0.038
AAGATCTG	0.362 ± 0.0161
ATATCTAC	0.392 ± 0.0225
ATGGGAAT	0.296 ± 0.0441
AAGAAATA	0.222 ± 0.0864
ATATTATA	0.279 ± 0.00302
AGATCTAG	0.349 ± 0.0106
AATATTAT	0.211 ± 0.0854

Sequence	binding signal [E-score]
AGGAATCA	0.32 ± 0.0361
AATATCCA	0.396 ± 0.0292
ACAAATAT	0.313 ± 0.0317
ATTTTTAA	0.221 ± 0.0275
AGGATCTG	0.337 ± 0.025
ATATCACC	0.277 ± 0.0211
AAGATTCC	0.46 ± 0.0101
ATTTTCGA	0.266 ± 0.0802
ATTCTTCA	0.324 ± 0.0737
ACAAATCA	0.262 ± 0.0406
ACGATCTG	0.298 ± 0.0786
AAATCCAC	0.43 ± 0.0323
CAAATCAG	0.268 ± 0.0183
AGATATAC	0.241 ± 0.00443
ATCCGCAC	0.284 ± 0.0333
ACGAATCA	0.247 ± 0.0177
AGGAGAAT	0.267 ± 0.0583
AAATACGT	0.267 ± 0.0537
ATATTGTC	0.261 ± 0.0163
ACGAAATC	0.477 ± 0.0103
CAGATTTC	0.4864 ± 0.00115
ACTGCAAT	0.211 ± 0.0632
ATCGCGGC	0.208 ± 0.0886
AGCGATCC	0.274 ± 0.0142
AATCCGGT	0.393 ± 0.0261
ATTTATTA	0.249 ± 0.00743

Sequence	binding signal [E-score]
AATCTCTG	0.3738 ± 0.00333
AATTCCCG	0.27 ± 0.108
AATCCTAT	0.376 ± 0.0141
ACGAAGAT	0.31 ± 0.00598
AGGATTGC	0.45 ± 0.0104
ATTATTCC	0.252 ± 0.0429
AAAATCGA	0.381 ± 0.0174
AGTAATCC	0.369 ± 0.00994
ACCGGAAT	0.243 ± 0.0509
AGAATATC	0.4346 ± 0.00342
ATTACCCA	0.234 ± 0.0351
ATCTGATA	0.345 ± 0.00479
CAAATATA	0.245 ± 0.00998
ATTTCCCA	0.329 ± 0.00415
ACATATCG	0.226 ± 0.0607
ATCTCGCC	0.314 ± 0.0254
AATGCAAT	0.303 ± 0.0228
AAGATCGA	0.225 ± 0.00987
AATCCGGC	0.3885 ± 0.00169
ATCGTGGA	0.273 ± 0.0839
AATCTACT	0.406 ± 0.0108
ATCAGGAA	0.288 ± 0.064
ATCTTTTC	0.289 ± 0.0307
AGAGATCC	0.346 ± 0.0193
ACCTGGAT	0.224 ± 0.0187
ATTACGGA	0.366 ± 0.0276

Sequence	binding signal [E-score]
AGTGCGAT	0.313 ± 0.00866
CAAAATAC	0.244 ± 0.00367
ATCTCCAT	0.335 ± 0.0406
ATCTTAGC	0.246 ± 0.0788
AATAAGAT	0.3 ± 0.0136
AAGATCTC	0.406 ± 0.00477
ATCTGTCG	0.268 ± 0.0941
ATTCCCTA	0.3669 ± 0.00312
ATATGATA	0.219 ± 0.000234
CAATCCCA	0.279 ± 0.00457
AGAGATTG	0.325 ± 0.048
ATCTGAGC	0.219 ± 0.0796
ATCCCGGA	0.308 ± 0.0187
AGAATCTC	0.469 ± 0.0125
ATCCTACA	0.298 ± 0.0179
ATTACCTG	0.213 ± 0.0963
AAAATTTT	0.271 ± 0.0157
ATCCAAAC	0.241 ± 0.133
ATATCGAC	0.32 ± 0.00903
AATAGAGA	0.257 ± 0.00976
CAGATATG	0.393 ± 0.0499
AAGTAAAA	0.21 ± 0.144
AAATCCCC	0.368 ± 0.0151
AGATCCCA	0.219 ± 0.0112
ATCTATGG	0.205 ± 0.011
CAAATTCA	0.203 ± 0.0475

Sequence	binding signal [E-score]
ATATTAAG	0.251 ± 0.0913
ATCCACAT	0.256 ± 0.0906
AAGGATTG	0.247 ± 0.0253
AAGAATCT	0.449 ± 0.0147
ATTTGTAG	0.21 ± 0.125
AAATCTTG	0.4213 ± 0.00314
AAATCGCC	0.322 ± 0.0236
AATTTTCA	0.228 ± 0.0322
AAGATTTG	0.3926 ± 0.000402
AAATCACC	0.333 ± 0.00843
ATCTACTA	0.341 ± 0.0266
ATCCTCAG	0.231 ± 0.0659
AAATACGC	0.2039 ± 0.00167
ATCTGTAA	0.331 ± 0.0244
AATCTCAT	0.4204 ± 0.00133
ATCTCCTA	0.337 ± 0.0176
AAAATCGC	0.405 ± 0.00862
AATCACTG	0.269 ± 0.00608
ACGTATCG	0.2234 ± 0.00122
AGATTGTA	0.3324 ± 0.00276
AGATTCAT	0.24 ± 0.0201
ATGATTGC	0.33 ± 0.019
AATCTGCT	0.37 ± 0.0413
ATAGATTG	0.327 ± 0.0261
AGATATGG	0.373 ± 0.0298
AAATATCT	0.407 ± 0.0254

Sequence	binding signal [E-score]
AAAATAAT	0.205 ± 0.0493
AGCAATCG	0.308 ± 0.0291
AAATCCTC	0.414 ± 0.051
ATTTTATA	0.281 ± 0.0713
ATGCAAAT	0.299 ± 0.0135
AACGGATC	0.25 ± 0.015
ATTCTGTC	0.335 ± 0.0209
ATCGCGAA	0.323 ± 0.0256
CAATCTAA	0.351 ± 0.0122
AGGAAGAT	0.276 ± 0.00329
AATCTATA	0.402 ± 0.0321
ATTACGCA	0.355 ± 0.0219
ACACAATA	0.226 ± 0.0401
ATTCCCAG	0.291 ± 0.0505
ATATCTCC	0.388 ± 0.0404
ATAAAGAT	0.279 ± 0.0792
ATGAGATC	0.369 ± 0.0039
AGCAGAAT	0.255 ± 0.0466
ATCCAGAA	0.288 ± 0.0705
ATCGTCTA	0.208 ± 0.048
AGAGATCT	0.411 ± 0.0152
ATAATCTC	0.346 ± 0.064
ACAAGAAT	0.273 ± 0.0228
AATTTCAT	0.238 ± 0.0823
ATATCACA	0.369 ± 0.031
ATCGCAAA	0.234 ± 0.0734

Sequence	binding signal [E-score]
AATTGAAA	0.226 ± 0.0522
ATCCAGCC	0.215 ± 0.0455
AATATATT	0.285 ± 0.0974
ACTGAGAT	0.247 ± 0.0201
ATTCCTAG	0.202 ± 0.0268
AAAAATCC	0.437 ± 0.00502
AATCATCA	0.212 ± 0.0286
AGGCAAAT	0.238 ± 0.00762
ATTGAAAA	0.214 ± 0.0168
ACGCAATC	0.4798 ± 0.00123
ATATCTCA	0.3895 ± 0.00167
AATCAGGG	0.313 ± 0.0785
ATCTCAAA	0.337 ± 0.00799
ATGGATTG	0.21 ± 0.0605
AGGAAATC	0.4891 ± 0.000893
AAATCTAA	0.4499 ± 0.000584
AATGAGAT	0.312 ± 0.0605
ATCTCGTG	0.357 ± 0.0779
ATTCCAAG	0.205 ± 0.0718
AGATATAT	0.316 ± 0.0185
ACGAATCT	0.403 ± 0.0288
AAAATATT	0.3158 ± 0.000558
